Compound activity from PubChem.
Most compounds without a hit are left out; they make up all but 12% or so of the library.
ROMK mod – ROMK potassium channel modulators, primary screen, cell-based, thallium flux, MLSMR library | Tet-inducible ROMK, thallium flux fluorescence; actives lie on both sides | B-score at 10 µM | 130,000 compounds, 2% hits | AID 1918, 2009;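 active = signal ratio slope over the read window, or its plate-corrected B-score, at least 3 SD from the plate mean, either direction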;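 note: B-score of the F/F0 ratio slope over 7 to 12 s after thallium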
Target sequence (P48048 whole entry, looked up): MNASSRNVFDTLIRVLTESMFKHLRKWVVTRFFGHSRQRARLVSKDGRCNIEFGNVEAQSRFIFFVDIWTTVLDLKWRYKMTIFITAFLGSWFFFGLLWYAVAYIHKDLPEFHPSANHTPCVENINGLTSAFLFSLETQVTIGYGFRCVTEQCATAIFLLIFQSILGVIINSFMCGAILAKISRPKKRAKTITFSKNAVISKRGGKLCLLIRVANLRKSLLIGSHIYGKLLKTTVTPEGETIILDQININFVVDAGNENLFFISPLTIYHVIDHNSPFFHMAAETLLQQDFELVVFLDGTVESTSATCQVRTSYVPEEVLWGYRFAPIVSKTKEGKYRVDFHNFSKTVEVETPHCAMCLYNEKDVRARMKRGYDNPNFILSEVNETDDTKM
Lmaj promast – Leishmania major promastigote growth inhibition, primary screen | AID 1063, 2008 | inhibition, % at 10 µM | Leishmania major promastigotes, resazurin fluorescence viability | 200,000 compounds, 9% hits; in the data active = inhibition above about 50%;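 note: promastigotes grown with compound for 44 hours at 28 °C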
Calpain2 inh – inhibitors of pig calpain II, primary screen, biochemical, fluorogenic peptide substrate, 1536-well. purified calpain II, 30 min. 220,000 compounds, 0.37% hits. AID 1236, 2008. inhibition, % at 16 µM;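 active = inhibition above about 50%, limit read from the data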
WT yeast gro inh – growth inhibition of WT strain, primary screen, mitochondrial fusion inhibitor project, WT and mutant strains, chemical genetic; mitochondrial fusion phenotypic screen; inhibition, % at 10 µM; 190,000 compounds, 2.1% hits; AID 1362, 2008; in the data active = inhibition above about 58%; tested in S. cerevisiae
KCC2 mod – KCC2 cotransporter modulators, thallium flux, primary screen, cell-based, HEK293 KCC2, FluoZin-2 fluorescence, MLSMR | Solute carrier family 12 member 5 (Homo sapiens), Q9H2X9 | KCC2 cells, thallium flux FluoZin-2 fluorescence | B-score of Tl+ flux slope (higher = more flux/activation; lower = inhibition) at 10 µM | 190,000 compounds, 2.2% hits | AID 1456, 2008;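 active = thallium flux slope and its plate-corrected score both differing from the plate sample mean at a set confidence after two filtering rounds, in either direction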;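 note: slope of fluorescence scaled to starting intensity during 10 to 20 s after thallium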
* hit, by the source's call; i = inactive; · = no result shown.

SMILES	ROMK mod	Lmaj promast	Calpain2 inh	WT yeast gro inh	KCC2 mod
O=C1c2ccccc2C(=O)c2c1cccc2N1CCCC1	0.71	0	51*	21	-0.54
CCCCCCC(=O)Nc1nc(C)c(-c2csc(Nc3cc(OC)ccc3OC)n2)s1	·	71*	-46	11	1.2
CCc1ccc(S(=O)(=O)/N=C2/C=C(Sc3ncn[nH]3)C(=O)c3ccccc32)cc1	-7.8*	100*	-19	36	-1.2
COc1ccc(OCC(O)CNS(=O)(=O)c2ccc(C)cc2)cc1 (configuration not stated)	·	·	-7	·	0.7
CCN1CCCC1CNC(=O)CSCc1nc(-c2ccccc2C)oc1C (configuration not stated)	0.6	99*	-3	-2	·
CCCC[C@@H]1CNC(=S)N1CCC12CC3CC(CC(C3)C1)C2	·	9	3	65*	0.46
Cc1ccccc1/C=C\c1nc2ccccc2c(=O)[nH]1	-0.1	1	-116	6	·
CSc1ccc(S(=O)(=O)N2CCN(Cc3ccc4c(c3)OCO4)CC2)cc1	·	82*	8	30	0.078
CCOC(CCn1c(SCc2ccc([N+](=O)[O-])cc2)nc2ccccc2c1=O)OCC	-0.6	51*	2	8	0.017
Cc1cccc2cc(CN(Cc3ccc(F)cc3)Cc3nnnn3C3CCCC3)c(=O)[nH]c12	0.79	20	-4	1	·
COc1ccc(NC(=O)c2nn(C34CC5CC(CC(C5)C3)C4)cc2[N+](=O)[O-])cc1	0.0051	96*	4	34	-0.058
Cc1ccc(C)c(NC(=O)C(Sc2ncnc3ccccc23)c2ccccc2)c1 (configuration not stated)	·	73*	21	-1	-0.15
OCC(O)CN1CCCC1 (configuration not stated)	·	·	12	·	0.49
Cc1cccc(N(Cc2ccc(Cl)cc2)S(C)(=O)=O)c1	-0.7	13	10	5	-1.2
O=C(C1CCCN(Cc2ccccc2)C1)N1CCc2ccccc2C1 (configuration not stated)	-0.77	96*	9	-12	0.067
CCOC(=O)c1c(C)n(C)c2ccc(OCC(O)CN3CCC(C)CC3)cc12 (configuration not stated)	·	44	-9	21	-0.1
Cc1nn(CC(=O)Nc2ccc(Cl)cn2)c(C)c1Br	-0.16	-12	-17	0	0.7
CCC(=O)N1CCc2cc(Br)cc(S(=O)(=O)N(C)c3ccc(OC)cc3OC)c21	0.24	34	22	20	0.92
COc1ccc(C(c2nnnn2CCc2ccccc2)N2CCN(C3CCCC3)CC2)cc1 (configuration not stated)	·	99*	30	-8	-0.47
Cc1ccccc1NC(=O)c1cc(S(=O)(=O)N2CCCCC2)cs1	0.18	19	-8	-10	1.1
CC1CCCCN1S(=O)(=O)c1ccc(NC(=O)CSc2nnnn2C)cc1 (configuration not stated)	0.34	-7	3	10	-0.39
COc1ccc(C(=O)OCC(=O)N2C(C)CCCC2C)cc1[N+](=O)[O-] (configuration not stated)	·	14	14	6	0.17
O=C(COc1ccc(Br)cc1CNCCCN1CCOCC1)Nc1ccccc1	-1.7	91*	-14	-13	-0.17
Cc1ccccc1NC(=S)N(CCCN1CCCCC1)Cc1ccco1	-1.1	-2	-13	4	0.43
COc1ccc(CCN(C(=O)C(F)(F)F)C(C(=O)NC2CCCCC2)c2cccs2)cc1 (configuration not stated)	-0.053	27	30	43	0.25
SMILES	ROMK mod	Lmaj promast	Calpain2 inh	WT yeast gro inh	KCC2 mod
CCCCOC(=O)c1ccc(NC(=O)c2nn(C)cc2Br)cc1	-0.1	3	33	60*	-0.66
COc1ccc(C(=O)NC(=S)Nc2ccc(S(=O)(=O)Nc3cc(C)on3)cc2)cc1OC	·	·	21	·	0.18
COCC(C)n1c(SCc2nc3ccccc3c(=O)[nH]2)nc2ccccc2c1=O (configuration not stated)	-2	7	-52	3	-0.085
CCCc1cc(=O)[nH]c(SCC(=O)Nc2cc(C)on2)n1	1.1	-7	-22	6	-0.1
CCc1cccc2c(C(=O)CSc3nncn3-c3ccc(OC)cc3)c[nH]c12	0.12	53*	3	-10	0.058
OCC1(CCOc2ccccc2)CCN(Cc2ccc3cccc(F)c3n2)CC1	-1.5	82*	-4	-2	-0.86
CCN(CC)c1ccc(/C=N/NC(=O)c2cccc(S(=O)(=O)N3CCOCC3)c2)cc1	·	73*	-153	-56	0.19
CC(C)CN1C(=O)/C(=C(/C#N)C(=O)NC2CCCCC2)c2ccccc21	-0.39	97*	-11	34	0.96
O=C(CNCCC1=CCCCC1)Nc1ccccc1N1CCCCC1	·	97*	13	34	0.75
COc1ccc(NC(=O)CSc2nnc(C3CCCCC3)n2-c2ccccc2)cc1	·	70*	-7	-2	-0.67
c1ccc(-c2noc(CN3CCN(c4ccccc4)CC3)n2)cc1	·	-3	-11	8	·
CCn1c(=O)cc(SCC(=O)N2CCN(C3CCCCC3)CC2)c2ccccc21	-2.6	51*	-4	-4	·
COc1cc(/C=c2\s/c(=C(/C#N)C(=O)N3CCCC3)n(-c3ccccc3)c2=O)ccc1O	-1.7	-3	-222	5	-2.1
CCOc1ccc(CCNC(=O)COC(=O)c2ccc(OC)c(OC)c2OC)cc1OCC	0.098	66*	15	10	-0.44
NC(=O)COC(=O)CCSc1ccc(Cl)cc1	-0.39	-6	17	-4	-0.12
Cn1c(CBr)c(C(=O)c2ccc([N+](=O)[O-])cc2)c(=O)n(C)c1=O	·	·	-16	·	-0.024
CCN(CC)C(=O)C1CCCN(Cc2ccc3c(c2)OCO3)C1 (configuration not stated)	·	44	-15	2	1.8
CCCOC(=O)c1ccc(NC(=O)C(=O)NCC2CCCO2)cc1 (configuration not stated)	-0.46	55*	-4	-2	0.34
Cc1cc(C)cc(NC(=S)NC2CC3CCCC(C2)N3C2CC2)c1 (configuration not stated)	-0.42	55*	-29	-3	-1
CCC/C(O)=C1\C(=O)CC(c2ccccc2)CC1=NCCc1c(C)[nH]c2ccc(C)cc12 (configuration not stated)	0.68	58*	28	16	0.35
CCOc1ccccc1NC(=O)C(NCC1CCCCC1)c1ccccc1 (configuration not stated)	-0.72	27	19	74*	0.13
CC1=CC(=O)N(c2ccc(C)cc2)C1c1ccc(Cl)cc1 (configuration not stated)	·	61*	-13	26	0.27
O=C(COC(=O)Cc1ccccc1F)Nc1ccc(F)cc1F	·	-1	-32	-4	0.4
COc1ccc(C(=O)N2c3ccccc3CC2C)cc1OC (configuration not stated)	·	3	11	13	-1.1
O=CN1CCN(S(=O)(=O)c2ccc(Cl)c(C(=O)O)c2)CC1	0.14	-10	-4	-9	-0.5
Cc1cccc(C)c1NC(=O)CCCSc1nnc(-c2ccco2)o1	-0.62	-1	-17	-17	0.78
CC(CCc1ccccc1)NC(=O)Cc1cccs1 (configuration not stated)	1.4	-4	-60	-7	-0.35
COc1ccccc1Cn1c(=O)c2ccccc2n2c(Sc3ncnc4sccc34)nnc12	·	89*	12	34	0.51
O=C(Cc1ccc(Br)cc1)Nc1cccc(-c2cn3c(n2)SCC3)c1	-1.6	40	-23	8	-1.8
